Here are results for six molecules from ChEMBL document CHEMBL1961873, “Compounds: GSK PKIS; Assays: Nanosyn kinase panel” (2012).

In experiment [1] the target is T1, Tyrosine-protein kinase ITK/TSK (Homo sapiens) (UniProt Q08881).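 Further: values are mean percent inhibition of ITK from the GSK PKIS screen.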
T1 sequence (whole entry): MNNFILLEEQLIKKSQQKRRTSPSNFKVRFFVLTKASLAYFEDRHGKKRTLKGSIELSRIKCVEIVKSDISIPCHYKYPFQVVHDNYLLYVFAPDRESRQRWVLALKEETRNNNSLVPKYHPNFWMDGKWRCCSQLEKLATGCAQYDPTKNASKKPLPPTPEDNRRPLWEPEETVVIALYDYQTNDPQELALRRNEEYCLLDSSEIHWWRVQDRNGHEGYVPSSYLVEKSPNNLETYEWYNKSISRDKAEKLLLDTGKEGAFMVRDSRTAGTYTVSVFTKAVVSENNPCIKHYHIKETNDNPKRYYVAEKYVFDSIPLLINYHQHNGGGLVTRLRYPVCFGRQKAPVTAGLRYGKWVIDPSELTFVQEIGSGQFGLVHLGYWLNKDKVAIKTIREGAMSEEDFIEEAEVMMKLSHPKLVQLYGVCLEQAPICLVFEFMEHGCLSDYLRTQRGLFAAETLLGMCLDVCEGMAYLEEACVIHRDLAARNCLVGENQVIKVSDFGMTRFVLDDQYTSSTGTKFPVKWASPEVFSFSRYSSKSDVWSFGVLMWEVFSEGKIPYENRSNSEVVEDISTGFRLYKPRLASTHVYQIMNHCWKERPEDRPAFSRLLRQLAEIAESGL
The conditions noted are these: at 1 µM.

The target of experiment [2] is Tyrosine-protein kinase JAK1 (Homo sapiens) (UniProt P23458). The settings on record: at 0.1 µM.
Experiment [3] has the same target. The conditions noted are these: at 1 µM.
In experiment [4] the target is Tyrosine-protein kinase JAK2 (Homo sapiens) (UniProt O60674). The conditions noted are these: at 0.1 µM.
Tyrosine-protein kinase JAK2 (Homo sapiens), sequence (O60674 whole entry): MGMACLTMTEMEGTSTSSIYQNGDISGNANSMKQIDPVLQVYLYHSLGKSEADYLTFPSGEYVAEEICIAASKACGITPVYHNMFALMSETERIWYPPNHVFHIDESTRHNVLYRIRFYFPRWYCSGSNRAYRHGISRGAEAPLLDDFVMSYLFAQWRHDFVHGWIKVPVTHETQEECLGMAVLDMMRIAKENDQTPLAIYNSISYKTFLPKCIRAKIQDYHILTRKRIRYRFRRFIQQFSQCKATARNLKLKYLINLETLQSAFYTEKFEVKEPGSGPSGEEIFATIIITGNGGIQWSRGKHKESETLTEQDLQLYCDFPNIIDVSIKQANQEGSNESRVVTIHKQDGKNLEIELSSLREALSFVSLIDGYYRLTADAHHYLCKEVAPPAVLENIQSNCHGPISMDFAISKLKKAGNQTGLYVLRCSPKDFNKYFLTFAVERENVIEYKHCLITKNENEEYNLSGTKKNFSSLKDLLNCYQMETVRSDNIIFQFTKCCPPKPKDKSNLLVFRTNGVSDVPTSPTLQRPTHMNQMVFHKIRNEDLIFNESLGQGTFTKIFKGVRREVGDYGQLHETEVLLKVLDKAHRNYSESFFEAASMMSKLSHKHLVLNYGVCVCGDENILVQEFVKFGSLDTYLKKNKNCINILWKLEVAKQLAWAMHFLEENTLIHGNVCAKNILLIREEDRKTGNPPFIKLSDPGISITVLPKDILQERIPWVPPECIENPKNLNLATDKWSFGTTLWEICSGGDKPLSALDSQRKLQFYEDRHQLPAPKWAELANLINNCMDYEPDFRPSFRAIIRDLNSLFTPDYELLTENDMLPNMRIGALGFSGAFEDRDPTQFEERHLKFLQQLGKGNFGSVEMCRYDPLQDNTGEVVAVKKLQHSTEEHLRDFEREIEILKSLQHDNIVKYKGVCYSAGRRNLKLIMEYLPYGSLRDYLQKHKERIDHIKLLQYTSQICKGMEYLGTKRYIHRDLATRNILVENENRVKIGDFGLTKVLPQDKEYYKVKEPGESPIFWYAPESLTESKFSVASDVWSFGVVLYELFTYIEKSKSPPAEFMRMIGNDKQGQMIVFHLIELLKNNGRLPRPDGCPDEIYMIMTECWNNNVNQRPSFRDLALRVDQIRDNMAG
Experiment [5] has the same target. The conditions noted are these: at 1 µM.
Experiment [6] has as its target T2, Tyrosine-protein kinase JAK3 (Homo sapiens) (UniProt P52333).
T2 sequence (whole entry): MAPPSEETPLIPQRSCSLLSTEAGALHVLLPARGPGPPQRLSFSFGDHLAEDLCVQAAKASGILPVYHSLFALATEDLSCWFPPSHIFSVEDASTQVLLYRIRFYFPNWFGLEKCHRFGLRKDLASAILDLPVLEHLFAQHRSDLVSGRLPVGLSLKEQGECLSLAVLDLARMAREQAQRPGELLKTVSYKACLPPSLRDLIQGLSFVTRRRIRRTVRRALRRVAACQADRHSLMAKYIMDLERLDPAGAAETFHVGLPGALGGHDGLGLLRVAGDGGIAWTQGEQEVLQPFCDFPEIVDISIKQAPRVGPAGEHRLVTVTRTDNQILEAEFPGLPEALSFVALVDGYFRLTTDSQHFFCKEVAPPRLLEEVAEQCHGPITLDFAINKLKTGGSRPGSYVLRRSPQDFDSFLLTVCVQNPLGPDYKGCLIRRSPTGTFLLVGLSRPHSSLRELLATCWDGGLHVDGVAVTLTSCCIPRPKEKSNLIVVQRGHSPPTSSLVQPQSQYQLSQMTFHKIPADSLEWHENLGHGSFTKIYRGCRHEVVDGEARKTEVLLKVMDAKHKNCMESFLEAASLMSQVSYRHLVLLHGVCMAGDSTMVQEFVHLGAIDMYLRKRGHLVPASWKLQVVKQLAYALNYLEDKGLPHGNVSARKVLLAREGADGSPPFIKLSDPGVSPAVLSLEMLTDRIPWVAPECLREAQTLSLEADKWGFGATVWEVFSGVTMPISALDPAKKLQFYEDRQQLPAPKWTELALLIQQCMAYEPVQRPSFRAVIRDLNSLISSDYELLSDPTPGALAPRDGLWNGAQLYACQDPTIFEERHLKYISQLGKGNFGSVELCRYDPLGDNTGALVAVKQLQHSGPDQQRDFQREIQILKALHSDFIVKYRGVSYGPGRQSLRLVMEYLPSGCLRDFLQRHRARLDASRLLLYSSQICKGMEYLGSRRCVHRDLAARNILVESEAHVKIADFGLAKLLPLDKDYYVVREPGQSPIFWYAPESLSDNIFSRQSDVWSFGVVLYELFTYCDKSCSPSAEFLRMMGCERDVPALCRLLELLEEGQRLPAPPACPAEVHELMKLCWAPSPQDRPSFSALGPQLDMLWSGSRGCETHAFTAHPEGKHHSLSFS
The settings on record: at 0.1 µM.

Experiment [7] has as its target T2, Tyrosine-protein kinase JAK3 (Homo sapiens). The conditions noted are these: at 1 µM.
In experiment [8] the target is Vascular endothelial growth factor receptor 2 (Homo sapiens) (UniProt P35968). The conditions noted are these: at 0.1 µM.
Vascular endothelial growth factor receptor 2 (Homo sapiens), sequence (P35968 whole entry): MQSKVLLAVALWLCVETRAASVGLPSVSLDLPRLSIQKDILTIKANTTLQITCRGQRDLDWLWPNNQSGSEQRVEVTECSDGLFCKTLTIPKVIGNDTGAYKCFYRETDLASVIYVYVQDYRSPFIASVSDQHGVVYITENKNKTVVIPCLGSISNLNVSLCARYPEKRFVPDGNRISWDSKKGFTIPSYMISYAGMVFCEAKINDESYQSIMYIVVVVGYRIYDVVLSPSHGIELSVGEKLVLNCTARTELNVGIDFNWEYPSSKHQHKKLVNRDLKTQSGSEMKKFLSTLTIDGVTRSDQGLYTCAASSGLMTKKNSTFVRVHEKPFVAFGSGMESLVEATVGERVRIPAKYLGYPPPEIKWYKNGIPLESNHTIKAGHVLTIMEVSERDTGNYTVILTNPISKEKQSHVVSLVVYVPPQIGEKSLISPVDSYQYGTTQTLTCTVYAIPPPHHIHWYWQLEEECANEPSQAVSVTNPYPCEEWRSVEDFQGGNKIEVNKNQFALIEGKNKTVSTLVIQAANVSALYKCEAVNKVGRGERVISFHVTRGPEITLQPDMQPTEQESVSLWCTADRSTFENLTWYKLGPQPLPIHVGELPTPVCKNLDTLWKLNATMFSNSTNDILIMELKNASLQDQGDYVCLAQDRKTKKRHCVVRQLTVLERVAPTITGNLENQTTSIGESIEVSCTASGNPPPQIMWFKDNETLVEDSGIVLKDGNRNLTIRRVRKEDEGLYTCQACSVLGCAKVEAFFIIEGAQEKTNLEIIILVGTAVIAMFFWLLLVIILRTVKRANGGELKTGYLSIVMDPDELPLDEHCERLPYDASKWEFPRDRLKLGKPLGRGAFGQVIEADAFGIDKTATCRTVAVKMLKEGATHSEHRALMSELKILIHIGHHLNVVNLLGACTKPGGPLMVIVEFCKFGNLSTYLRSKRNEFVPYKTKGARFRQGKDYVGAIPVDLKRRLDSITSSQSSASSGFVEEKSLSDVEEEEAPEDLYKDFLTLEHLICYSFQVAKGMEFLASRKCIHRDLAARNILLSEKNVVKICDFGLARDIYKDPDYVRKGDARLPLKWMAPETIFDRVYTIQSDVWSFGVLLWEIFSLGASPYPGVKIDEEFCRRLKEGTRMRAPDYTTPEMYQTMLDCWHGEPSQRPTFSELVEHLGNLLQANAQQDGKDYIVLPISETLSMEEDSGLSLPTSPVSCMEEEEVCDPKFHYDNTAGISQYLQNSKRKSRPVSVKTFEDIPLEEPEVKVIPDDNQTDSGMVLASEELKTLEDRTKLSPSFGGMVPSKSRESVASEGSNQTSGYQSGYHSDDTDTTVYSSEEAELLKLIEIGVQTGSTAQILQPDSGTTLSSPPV
Experiment [9] has the same target. The settings on record: at 1 µM.
In experiment [10] the target is Mast/stem cell growth factor receptor Kit (Homo sapiens) (UniProt P10721). The conditions noted are these: at 0.1 µM.
Mast/stem cell growth factor receptor Kit (Homo sapiens), sequence (P10721 whole entry): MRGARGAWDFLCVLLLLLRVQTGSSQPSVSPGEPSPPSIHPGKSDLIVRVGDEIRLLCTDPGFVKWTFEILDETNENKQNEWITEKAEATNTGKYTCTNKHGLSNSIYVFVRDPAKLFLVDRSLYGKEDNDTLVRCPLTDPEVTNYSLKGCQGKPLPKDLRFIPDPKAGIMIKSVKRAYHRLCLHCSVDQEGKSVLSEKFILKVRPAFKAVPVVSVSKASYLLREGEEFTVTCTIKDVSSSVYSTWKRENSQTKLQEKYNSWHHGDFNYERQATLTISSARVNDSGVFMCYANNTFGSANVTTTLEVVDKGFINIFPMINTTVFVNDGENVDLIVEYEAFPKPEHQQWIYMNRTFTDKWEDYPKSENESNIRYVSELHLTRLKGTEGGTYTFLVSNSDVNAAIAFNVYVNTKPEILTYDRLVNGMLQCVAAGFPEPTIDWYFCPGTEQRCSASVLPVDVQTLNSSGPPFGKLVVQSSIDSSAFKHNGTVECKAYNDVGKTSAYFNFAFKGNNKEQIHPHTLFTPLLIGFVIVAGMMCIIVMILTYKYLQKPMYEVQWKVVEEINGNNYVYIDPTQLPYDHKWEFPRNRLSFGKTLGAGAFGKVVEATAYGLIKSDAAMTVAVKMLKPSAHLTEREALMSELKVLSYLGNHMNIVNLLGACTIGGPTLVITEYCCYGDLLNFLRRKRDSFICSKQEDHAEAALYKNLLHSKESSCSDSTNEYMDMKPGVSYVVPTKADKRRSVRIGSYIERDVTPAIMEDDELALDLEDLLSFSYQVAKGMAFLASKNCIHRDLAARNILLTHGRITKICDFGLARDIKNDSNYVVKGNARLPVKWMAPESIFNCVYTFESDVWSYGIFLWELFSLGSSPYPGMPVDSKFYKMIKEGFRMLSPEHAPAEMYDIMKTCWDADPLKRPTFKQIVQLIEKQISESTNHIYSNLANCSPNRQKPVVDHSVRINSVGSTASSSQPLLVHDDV
Experiment [11] has the same target. The settings on record: at 1 µM.
The test system of experiment [12] is Mast/stem cell growth factor receptor Kit (Homo sapiens), P10721 [D816V]. The conditions noted are these: at 0.1 µM.
Mast/stem cell growth factor receptor Kit (Homo sapiens), P10721 [D816V], sequence (P10721 whole entry D816V): as the sequence (P10721 whole entry) above, with D816V counted along it
Experiment [13] shares this test system. The settings on record: at 1 µM.
Experiment [14] deals with Mast/stem cell growth factor receptor Kit (Homo sapiens), P10721 [T670I]. The conditions noted are these: at 0.1 µM.
Mast/stem cell growth factor receptor Kit (Homo sapiens), P10721 [T670I], sequence (P10721 whole entry T670I): as the sequence (P10721 whole entry) above, with T670I counted along it
Experiment [15] shares this test system. The conditions noted are these: at 1 µM.
Experiment [16] concerns Mast/stem cell growth factor receptor Kit (Homo sapiens), P10721 [V560G]. The settings on record: at 0.1 µM.
Mast/stem cell growth factor receptor Kit (Homo sapiens), P10721 [V560G], sequence (P10721 whole entry V560G): as the sequence (P10721 whole entry) above, with V560G counted along it
Experiment [17] has the same test system. The settings on record: at 1 µM.
Experiment [18] has as its target Tyrosine-protein kinase Lck (Homo sapiens) (UniProt P06239). The settings on record: at 0.1 µM.
The target is the same in experiment [19]. The settings on record: at 1 µM.
Experiment [20] concerns the target Leukocyte tyrosine kinase receptor (Homo sapiens) (UniProt P29376). The conditions noted are these: at 0.1 µM.

Each structure is given as a SMILES string.

Leukocyte tyrosine kinase receptor (Homo sapiens), sequence (P29376 whole entry): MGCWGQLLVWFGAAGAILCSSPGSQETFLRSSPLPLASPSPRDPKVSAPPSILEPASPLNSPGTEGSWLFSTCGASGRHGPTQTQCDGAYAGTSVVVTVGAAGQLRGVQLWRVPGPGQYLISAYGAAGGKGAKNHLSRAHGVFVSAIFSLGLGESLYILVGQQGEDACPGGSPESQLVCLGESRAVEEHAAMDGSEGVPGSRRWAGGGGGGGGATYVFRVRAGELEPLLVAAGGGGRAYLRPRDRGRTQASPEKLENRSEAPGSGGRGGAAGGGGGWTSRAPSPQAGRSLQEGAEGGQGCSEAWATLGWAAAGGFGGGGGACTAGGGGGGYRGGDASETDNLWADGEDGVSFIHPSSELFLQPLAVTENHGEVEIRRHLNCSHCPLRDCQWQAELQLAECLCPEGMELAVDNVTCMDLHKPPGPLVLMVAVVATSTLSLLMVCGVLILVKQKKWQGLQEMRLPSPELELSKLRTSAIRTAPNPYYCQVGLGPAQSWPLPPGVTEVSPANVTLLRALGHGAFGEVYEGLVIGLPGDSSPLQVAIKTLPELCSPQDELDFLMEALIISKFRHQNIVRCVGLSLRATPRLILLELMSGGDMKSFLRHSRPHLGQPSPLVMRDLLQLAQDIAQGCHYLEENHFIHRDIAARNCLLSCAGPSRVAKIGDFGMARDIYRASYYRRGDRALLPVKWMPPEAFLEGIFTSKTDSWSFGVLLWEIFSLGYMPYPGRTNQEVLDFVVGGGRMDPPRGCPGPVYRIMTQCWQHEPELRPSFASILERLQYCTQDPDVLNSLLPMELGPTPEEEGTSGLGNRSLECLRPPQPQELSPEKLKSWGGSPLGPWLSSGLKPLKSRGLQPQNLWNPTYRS
Tyrosine-protein kinase Lck (Homo sapiens), sequence (P06239 2-509 limits assumed): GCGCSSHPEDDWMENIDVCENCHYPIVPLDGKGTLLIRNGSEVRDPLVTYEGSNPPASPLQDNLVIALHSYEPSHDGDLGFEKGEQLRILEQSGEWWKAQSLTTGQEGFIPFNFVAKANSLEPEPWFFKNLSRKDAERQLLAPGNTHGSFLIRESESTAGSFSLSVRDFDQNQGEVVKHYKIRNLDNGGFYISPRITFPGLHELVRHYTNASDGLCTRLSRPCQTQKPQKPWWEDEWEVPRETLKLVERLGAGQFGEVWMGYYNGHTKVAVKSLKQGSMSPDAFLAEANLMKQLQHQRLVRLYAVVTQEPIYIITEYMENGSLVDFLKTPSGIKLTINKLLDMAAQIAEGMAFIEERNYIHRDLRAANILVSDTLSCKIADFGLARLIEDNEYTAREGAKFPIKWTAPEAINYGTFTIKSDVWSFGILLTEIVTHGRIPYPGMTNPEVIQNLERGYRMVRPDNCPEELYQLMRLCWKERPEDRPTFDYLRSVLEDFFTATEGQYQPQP

In the case of `c1ccc(Nc2ncc(-c3ccccc3)o2)cc1`, the inhibition (commonly the relative decrease from the control value, in per cent) in [1] is 1.67%; in experiment [2], 8.4%; in experiment [3], 8.08%; in experiment [4], 1.08%; in [5], 1.6%; in experiment [6], -1.29%. The inhibition in experiment [7] was -1.89%; in experiment [8], 4.68%; in experiment [9] it was 19.8%; in experiment [10], 30.9%; in experiment [11], 88.1%; in experiment [12], 1.88%. In addition, the inhibition was 3.71% in experiment [13]; 4.48% in [14]; 40% in [15]; 1.47% in experiment [16]; 50.4% in experiment [17]; 3.52% in experiment [18]. In addition, the results for the inhibition in experiment [19] and in [20] were 10.9% and 6.86%, respectively.
As to `COc1cc2ncnc(Nc3ccc4c(cnn4Cc4ccccc4)c3)c2cc1OC`, the inhibition in experiment [1] is 1.9%; in [2] it was 4.18%; in [3], 2.43%; in [4] it was 1.01%; in [5], 1.11%; in experiment [6], -1.67%. Also, the inhibition is 1.82% in experiment [7]; 6.63% in experiment [8]; 47.6% in experiment [9]; 2.37% in experiment [10]; 9.47% in [11]; 1.06% in [12]. Further, the inhibition is 2.79% in experiment [13]; 2.31% in [14]; 2.58% in experiment [15]; -3.09% in [16]; 2.41% in experiment [17]; 19.5% in experiment [18]. Besides, the inhibition in experiment [19] came to 61.1%; in experiment [20], 2.67%.
In the case of `Cc1ccc2c(c1)/C(=N/Nc1ccc(S(N)(=O)=O)cc1)C(=O)N2`, the inhibition in experiment [1] is 1.38%; in [2], -1.86%; in [3] it was -1.74%; in experiment [4] it was -1.17%; in experiment [5], -0.24%; in experiment [6], 0.33%. The inhibition in experiment [7] is 4.38%; in experiment [8], 2.62%; in [9], 22.6%; in experiment [10] it was 27.8%; in experiment [11], 80.1%; in experiment [12], -0.66%. Also, the inhibition in experiment [13] was -3.04%; in experiment [14], 3.2%; in experiment [15], 54.4%; in experiment [16] it was 1.27%; in [17], 24.4%; in experiment [18], 1.15%. Besides, the figures for the inhibition in experiment [19] and in experiment [20] were 3.66% and 0.21%, respectively.
Regarding `NC(=O)c1sc(-n2cnc3ccccc32)cc1OCc1ccccc1Br`, the inhibition was 2.17% in experiment [1]; 4.07% in experiment [2]; 3.98% in experiment [3]; 1.97% in [4]; 2.84% in [5]; -2.53% in [6]. Besides, the inhibition in [7] came to 0.23%; in experiment [8], 0.79%; in experiment [9], 13.6%; in [10], 5.61%; in [11], 5.34%; in experiment [12], 2.22%. Moreover, the inhibition in experiment [13] was 4.99%; in experiment [14] it was 1.31%; in experiment [15], 4.08%; in experiment [16], -5.3%; in experiment [17] it was -0.34%; in experiment [18], 3.94%. For the same molecule, the inhibition in [19] is 5.49%; in experiment [20], 4.25%.
Consider `Cc1cc(O)cc(C)c1/C=C/c1cncc(C(=O)N(C)C)c1`, for which the inhibition in experiment [1] is 1.94%; in [2], 4.52%; in [3], 5.42%; in [4], 1.7%; in [5] it was 3.22%; in [6] it was -0.76%. Moreover, the inhibition worked out at 1.31% in experiment [7]; 7.06% in [8]; 12.3% in [9]; 4.12% in experiment [10]; 8.58% in experiment [11]; 0.33% in experiment [12]. The inhibition in [13] was 1.49%; in experiment [14], 2.61%; in experiment [15] it was 1.57%; in [16] it was 5.07%; in experiment [17] it was 4.85%; in [18], 3.69%. Also, the figures for the inhibition in [19] and in experiment [20] were 8.38% and 2.93%, respectively.
On to `NS(=O)(=O)c1cccc(Nc2cc(-c3ccc(F)cc3)n[nH]2)c1`, for which the inhibition in [1] was 6.64%; in experiment [2], 3.56%; in experiment [3], 10.4%; in [4], 0.36%; in [5], 1.81%; in experiment [6], -1.55%. For the same molecule, the inhibition in experiment [7] is 1.11%; in experiment [8], 5.37%; in experiment [9], 15.3%; in experiment [10] it was 34.5%; in [11] it was 84.5%; in experiment [12], 2.34%. Moreover, the inhibition in [13] stood at 4.52%; in experiment [14], 3.28%; in [15], 20.1%; in [16], 6.14%; in [17], 38%; in experiment [18], 1.18%. For the same molecule, the inhibition in experiment [19] was found to be 6.1%; in experiment [20], 3.59%.
